E coli Lon inh: inhibits E. coli Lon protease | 0.42% of 360,000 active | inhibition, % at 7.94 µM | P0A9M0 | purified E. coli Lon protease, fluorescence polarization; in the data active = inhibition above about 13%, passing the limit was not always enough;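 note: 0% = enzyme with probe and DMSO and 100% = no enzyme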
Target sequence (P0A9M0 whole entry, looked up): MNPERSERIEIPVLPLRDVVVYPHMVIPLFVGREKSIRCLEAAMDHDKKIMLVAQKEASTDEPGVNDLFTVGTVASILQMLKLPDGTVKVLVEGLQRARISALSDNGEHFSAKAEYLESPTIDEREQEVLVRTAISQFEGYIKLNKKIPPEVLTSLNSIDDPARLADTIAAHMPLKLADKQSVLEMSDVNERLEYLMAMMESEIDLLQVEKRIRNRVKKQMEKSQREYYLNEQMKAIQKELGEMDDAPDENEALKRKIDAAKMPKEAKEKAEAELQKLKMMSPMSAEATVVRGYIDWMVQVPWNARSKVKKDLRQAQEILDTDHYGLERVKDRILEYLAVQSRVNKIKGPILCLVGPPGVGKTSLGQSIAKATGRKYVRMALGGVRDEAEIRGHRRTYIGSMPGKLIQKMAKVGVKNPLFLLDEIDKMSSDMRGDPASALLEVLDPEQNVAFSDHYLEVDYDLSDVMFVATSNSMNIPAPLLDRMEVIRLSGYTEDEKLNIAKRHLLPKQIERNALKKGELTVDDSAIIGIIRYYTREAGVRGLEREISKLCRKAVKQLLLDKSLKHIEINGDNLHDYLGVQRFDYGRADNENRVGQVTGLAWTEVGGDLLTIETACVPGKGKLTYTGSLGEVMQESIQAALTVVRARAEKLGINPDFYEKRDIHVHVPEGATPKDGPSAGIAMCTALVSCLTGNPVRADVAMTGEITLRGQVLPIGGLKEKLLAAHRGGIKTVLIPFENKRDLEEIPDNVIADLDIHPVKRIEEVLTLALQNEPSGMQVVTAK
MCL1-BIM inh: MCL1-BIM-BH3 interaction inhibition (human). Q07820. GST-MCL1 / FITC-Bim-BH3 fluorescence polarization. inhibition, % at 10.9 µM. 0.68% of 320,000 active;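 active = inhibition above the mean inhibition of all tested compounds plus 3 SD, set per campaign, cut at about 40% in these data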;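 note: 0% = DMSO wells and 100% = unlabeled Bim-BH3 peptide control; higher means more loss of mP so more displacement of Bim peptide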
GLD-1 RNA inh: GLD-1-TGE RNA interaction inhibition (C. elegans) | purified GLD-1 + fluorescein TGE RNA, fluorescence polarization | inhibition, % at 5.96 µM | 0.44% of 320,000 active;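 active = percent inhibition above a per-plate cutoff, the plate mean of test compounds plus 3 SD, cut at about 30% in these data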;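 note: 0% = DMSO wells with GLD-1 and probe and 100% = wells lacking GLD-1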
MEX-5 binding: C. elegans MEX-5 TCR-2 RNA binding activity; MEX-5/FITC-TCR2 RNA binding, fluorescence polarization; hits give low values; activity score (negative = inhibition of binding), % at 10 µM; 0.38% of 300,000 active; AID 1832;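 active = inhibition past about -25% in most replicates, and total fluorescence under double the plate's negative control median, limit read from the data; inconclusive = replicates evenly split on the limit, or fluorescence at least double controls; inactive = too little inhibition in most replicates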;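 note: 0% = DMSO and -100% = 5 µM competing unlabeled TCR2 RNA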
Bcl-xL primary: inhibitors of human Bcl-xL | AID 2129 | Q07817 | inhibition, % at 10.9 µM | GST-Bcl-xL / FITC-Bim BH3 peptide fluorescence polarization | 0.7% of 320,000 active;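 active = inhibition above the mean of all tested compounds plus 3 SD, cutoff set per campaign, cut at about 30% in these data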;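 note: 0% = DMSO wells and 100% = unlabeled Bim-BH3 peptide competitor; inhibitors lower millipolarization by displacing the labeled peptide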
EBV gp42 inh: inhibitors of Epstein-Barr virus glycoprotein 42; Q1HVG2; Fluorescence polarization binding assay, mP read-out; inhibition, % (tested at 21.74 µM); 0.42% of 220,000 active; AID 1085; in the data active = inhibition above about 50%
Bcl-xL conf: Bcl-xL (human) inhibition, MCL1 counter-screen confirmation | shares compounds with MCL1-BIM inh | GST-Bcl-xL / FITC-Bim BH3 peptide FP binding | inhibition, % at 10.9 µM | 54% of 1,700 active | AID 2166;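 active = inhibition above a cutoff equal to the mean inhibition of all tested compounds plus 3 SD, cut at about 30% in these data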;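 note: 0% = DMSO wells and 100% = unlabeled Bim BH3 control peptide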
MCL1 BIM confirm: confirmation of human MCL1 and BIM-BH3 interaction inhibitors; shares compounds with MCL1-BIM inh; GST-MCL1 / FITC-Bim-BH3 fluorescence polarization; inhibition, % at 10.9 µM; 61% of 1,700 active; AID 2168;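 active = inhibition above the average of all tested compounds plus 3 SD, cut at about 40% in these data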;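 note: 0% = DMSO wells and 100% = unlabeled Bim-BH3 control peptide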
GLD-1 TGE cf: GLD-1 TGE RNA interaction inhibition, confirmation. inhibition, % at 5.96 µM. 10% of 550 active. GLD-1/FL-TGE RNA fluorescence polarization, biochemical. AID 2459. shares compounds with GLD-1 RNA inh;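 active = average inhibition across triplicates above the hit cutoff set in the primary screen, cut at about 32% in these data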;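 note: 0% = GLD-1 with RNA probe and DMSO and 100% = wells lacking GLD-1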
eLon confirm: confirmation of E. coli Lon protease inhibitors; shares compounds with E coli Lon inh; purified E. coli Lon, fluorescence polarization; inhibition, % at 7.94 µM; 31% of 1,400 active; AID 602230; in the data active = inhibition above about 16%;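 note: 0% = enzyme with probe and DMSO and 100% = no enzyme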
Starred values were filed as active, the others as inactive; i = inactive; ? = inconclusive; . = no result shown; + = active, no number. Only some compounds are listed: those with a hit (about 1.5% of all), similar ones and a draw of the others.

SMILES | E coli Lon inh | MCL1-BIM inh | GLD-1 RNA inh | MEX-5 binding | Bcl-xL primary | EBV gp42 inh | Bcl-xL conf | MCL1 BIM confirm | GLD-1 TGE cf | others
COc1ccccc1CN=c1c([N+](=O)[O-])nn(-c2ccc3c(c2)OCCO3)n1O | -1 | -11 | 4 | 1 | -3 | -1 | . | . | .
C=C1c2cccc(O)c2C(O)=C2C(=O)[C@]3(O)C(O)=C(C(N)=O)C(=O)[C@@H](N(C)C)[C@@H]3[C@@H](O)[C@H]12 | 10 | 108* | 36* | -32* | 64* | -13 | 36* | 87* | -2
COc1ccc(/C=C2\Oc3cc(OC(=O)N4CCOCC4)ccc3C2=O)c(OC)c1 | -238 | -57 | -72 | ? | -29 | -108 | . | . | .
Cc1ccc(S(=O)(=O)NNC(=S)Nc2ccc(Cl)cc2)cc1 | -2 | -7 | 0 | -3 | -6 | 8 | . | . | .
COc1cccc2c1C(=O)c1c(O)c3c(c(O)c1C2=O)C[C@@](O)(C(=O)CO)C[C@@H]3O[C@H]1C[C@H](N)[C@H](O)[C@H](C)O1 | + | + | + | ? | + | + | + | + | . | eLon confirm=+
C(=C\c1ccccn1)/c1ccccn1 | -3 | 5 | -1 | -1 | 4 | -4 | . | . | .
Cn1c(C(=O)N2CCOCC2)cc2c(=O)n3ccccc3nc21 | 17 | 8 | 2 | 1 | 2 | . | . | . | .
O=C(COC(=O)c1ccccn1)Nc1ncc(C(F)(F)F)cc1Cl | -9 | 1 | 9 | -7 | 3 | -7 | . | . | .
CN(c1ccccc1)S(=O)(=O)c1nnc(NC(=O)COc2ccccc2)s1 | 0 | 1 | 8 | -1 | 4 | . | . | . | .
Cn1c(=O)c2c(ncn2CC(=O)Nc2ccc(N3CCOCC3)cc2)n(C)c1=O | -5 | 9 | 9 | -2 | 0 | -11 | . | . | .
Oc1oc(-c2ccc(Br)cc2)nc1/C=N/c1ccccn1 | -2 | 69* | 2 | -2 | 3 | -16 | 5 | 4 | .
Cc1ccc(NC(=O)c2cc(-c3ccc(C)o3)nc3ccccc23)cc1 | -12 | 13 | 5 | 0 | 8 | -22 | . | . | .
CCOC(=O)CNc1c(-c2ccc(Cl)cc2)nc2cnccn12 | 1 | 26 | 1 | -8 | 28 | 21 | . | . | .
O=C1C2C3C=CC(C4CC34)C2C(=O)N1/N=C/c1ccc(-c2ccc(F)cc2[N+](=O)[O-])o1 (stereo not given) | 19* | 84* | 55* | -6 | 74* | -9 | 20 | 30 | -8 | eLon confirm=71*
CC(=O)N/N=C/c1cc(C(C)(C)C)cc(/C=N/NC(C)=O)c1O | 41* | 89* | 156* | 2 | 94* | 67* | 86* | 115* | . | eLon confirm=75*
CCN1C(=O)c2cccc3c(N)ccc(c23)C1=O | + | + | + | ? | + | . | + | + | . | eLon confirm=+
N#CC1(C#N)C(c2ccccc2)OC23CCCCC2C1(C#N)C(=N)O3 (stereo not given) | 30* | 178* | 102* | -49* | 132* | -5 | 17 | 16 | . | eLon confirm=41*
N=C1CCC(=N)c2c1c(O)c1ccccc1c2O | 29* | 150* | 107* | -20 | 125* | 69* | 119* | 144* | . | eLon confirm=44*
COc1ccc(Cl)cc1N(CC(=O)N1CCC(C)CC1)S(C)(=O)=O | -8 | 65* | -3 | 2 | 1 | -7 | 11 | 17 | .
CCNC(=O)C1CCCN(Cc2ccc(OCc3ccccc3)cc2)CC1 (stereo not given) | 2 | . | . | . | . | . | . | . | .
CC(OC(=O)/C(C#N)=C/c1ccc(N(C)C)cc1)C(=O)NCc1ccco1 (stereo not given) | 12 | 129* | 77* | -3 | 111* | . | 99* | 142* | 56*
CN(C)c1ccc(C=C2SC(=S)N(Cc3ccco3)C2=O)cc1 | i | . | . | . | . | . | . | . | .
C=CCN1C=C2C(=O)C(C)(OC(=O)c3ccc(OC)cc3)C(=O)C(c3ccco3)=C2C=C1CCCC (stereo not given) | 41* | 71* | 54* | -5 | 67* | 8 | 41* | 62* | . | eLon confirm=9
Nc1c(O)ccc2c1C(=O)c1ccccc1C2=O | . | 105* | 72* | -39* | 105* | 146* | 111* | 127* | 53*
Cn1c(=O)c(Nc2ccc(O)cc2)c2c3c(cccc31)C(=O)c1ccccc1-2 | + | + | 155* | -16 | 164* | 127* | 163* | + | . | eLon confirm=121*
SMILES | E coli Lon inh | MCL1-BIM inh | GLD-1 RNA inh | MEX-5 binding | Bcl-xL primary | EBV gp42 inh | Bcl-xL conf | MCL1 BIM confirm | GLD-1 TGE cf | others
O=C1Nc2ccccc2/C1=C/c1cnc(-c2ccccc2)[nH]1 | 81* | 162* | 73* | -10 | 138* | 59* | 102* | 117* | . | eLon confirm=30*
COCCN1CN(S(=O)(=O)c2ccccc2)c2nc3ccccc3nc21 | 26* | 55* | 59* | 2 | 62* | 20 | 31* | 43* | 13 | eLon confirm=-22
O=[N+]([O-])c1c(Nc2ccccn2)cc(Cl)c2nonc12 | 52* | -39 | 43* | 0 | -9 | -14 | . | . | 3 | eLon confirm=-8
O=C(CCc1ccccc1)Nc1ccccc1[N+](=O)[O-] | -3 | -9 | 4 | 0 | 1 | -6 | . | . | .
Cc1ccc(-c2cc(-c3ccco3)c(C#N)c(=O)[nH]2)cc1 | 21 | 96* | 50* | -40* | 79* | 48 | 26 | 53* | -14
N#Cc1ccsc1NC(=O)CN1C(=O)NC2(CCCC2)C1=O | 16 | 71* | 54* | -6 | 66* | . | 59* | 94* | 6
CCOC(=O)CNc1ccc2c(c1)OCO2 | 65* | 176* | 84* | -5 | 154* | -3 | 25 | 39 | . | eLon confirm=-4
CCCN1C(=O)/C(=C\C=C2/Sc3ccccc3N2CC)SC1=S | . | . | . | 1 | . | -9 | . | . | .
CNC(=O)c1ccsc1NC(=O)CN1C(=O)CCC1=O | -1 | 155* | 148* | 1 | 144* | -1 | 14 | 10 | .
Cc1c(N=C2C=C(Br)C(=O)C(Br)=C2)c(=O)n(-c2ccccc2)n1C | -5 | . | . | . | . | 15 | . | . | .
CC(=O)N/N=C(\C)CC(=O)Nc1ccc2c(c1)OCCO2 | -10 | -1 | 4 | 1 | 0 | -18 | . | . | .
COc1ccc(-n2c(COc3ccc(Cl)cc3Cl)n[nH]c2=S)cc1 | 0 | . | . | . | . | . | . | . | .
